Data taken from the OligoGym collection.

molecular target: PTPN7; assay: pooled miR-30 sensor sort-seq; sequence = guide strand; conditions: shRNA
Also: reference of the scale not given here.

| Sequence | sensor-assay potency score (higher = more potent) |
| --- | --- |
| TTGTCCTTACTGCTGCTGCTTC | -0.729 |
| TAGACAGACACGGCTCTGGGGA | -0.764 |
| TTGGCATTGATGTAATCTCCGT | -0.978 |

molecular target: PTPRT; assay: as above; conditions: shRNA

| Sequence | sensor-assay potency score (higher = more potent) |
| --- | --- |
| TATCTGATATTCATTGACCTGA | -0.134 |
| TAAGTCATCTGCATCCTCGGTT | 0.728 |
| TAGATTTTTTAACACAGCCATG | -1.72 |
| TAGTTGATCTCGTAGAGCGTGA | -0.257 |
| TAGTGTAGAGAATCGAGGCTGG | 0.97 |
| TTGAGTCGCAATGTAGTGCCGA | -0.352 |
| TTTGTGACCATGACGATGCTGG | 0.113 |
| TTTGCTTTGAGGCACTTCCTTT | -1.11 |
| TATTGTAGTAGAGAGAACGGAA | -0.217 |
| TATCTTGTTTGTCTCTTCCAAA | -1.13 |
| TTGGTCTTGATCTTGAGCCTAT | -0.529 |
| TAATCGAACACCAGCCTCCAGA | -0.958 |

molecular target: PXDN; assay: as above; conditions: shRNA

| Sequence | sensor-assay potency score (higher = more potent) |
| --- | --- |
| TTTTCCACTTTCTGTCACCTGA | 0.0535 |
| TTCACAGTTCAGCTCTTCCGGG | -0.633 |
| TATAGCTCTGTCAACAGTCGCA | -0.0838 |
| TTGAGGTCGACCATCAAGCCAT | -0.562 |
| TTCTATCTGATTAAAGTGCAGG | -0.41 |
| TTCCAGAACAAACTCTCTGAAG | -1.36 |
| TGTAGTGGTAACTTGTTCCGTT | 0.669 |
| TTCAGCTTGAGCAGCTCCGTGG | -0.881 |
| TTGAGTTTATAGCTCTGTCAAC | -1.24 |
| TATCTGATTAAAGTGCAGGTAT | -0.445 |
| TTGTAGTGGTAACTTGTTCCGT | -0.383 |

molecular target: PXN; assay: as above; conditions: shRNA

| Sequence | sensor-assay potency score (higher = more potent) |
| --- | --- |
| TTCAGTTCCAGCAGCAGGCGGT | -0.708 |
| AACATGTCGAAGTAGTCCTTGC | -0.89 |
| TTTCACAGTAGGGCTGTCCATC | -0.695 |
| TCGTGCTCGAAGAAGCTGCCGT | -0.594 |
| TTGAGTTGGCCTCATCTGCAGG | -0.889 |
| TACAGCGTTCAGTTCCAGCAGC | -0.582 |
| TAGTTCTCCAGGATGGCCCGGG | -0.505 |
| TTGTTGAGCTGCTTGAGGCAGA | -0.264 |
| TTGCAGTAGTAGCAGCGCGGGG | -1.51 |
| TAGGCTTCTCTTTCGTCAGGGG | 0.384 |
| TAGAAATCTATCAAAGTCGGTA | 0.0963 |
| TTCTCGTGGAACCCTTCGGGAC | -1.59 |
